# Screening data as filed in PubChem BioAssay.
# PTHR1 ag – PTHR1 (human) receptor agonism. 410,000 tested, 0.075% active. AID 743266. HEK293 GP2 PTHR1 cells, GloSensor cAMP luminescence, 1 h. Potency, µM (titrated, usually from 115 µM), inactives show at the highest dose activation, usual class: activators; note: potency is the fitted concentration of half-maximal effect; nearly all actives have a fitted effect of over 55% in size
# Target sequence (Q03431 whole entry, looked up): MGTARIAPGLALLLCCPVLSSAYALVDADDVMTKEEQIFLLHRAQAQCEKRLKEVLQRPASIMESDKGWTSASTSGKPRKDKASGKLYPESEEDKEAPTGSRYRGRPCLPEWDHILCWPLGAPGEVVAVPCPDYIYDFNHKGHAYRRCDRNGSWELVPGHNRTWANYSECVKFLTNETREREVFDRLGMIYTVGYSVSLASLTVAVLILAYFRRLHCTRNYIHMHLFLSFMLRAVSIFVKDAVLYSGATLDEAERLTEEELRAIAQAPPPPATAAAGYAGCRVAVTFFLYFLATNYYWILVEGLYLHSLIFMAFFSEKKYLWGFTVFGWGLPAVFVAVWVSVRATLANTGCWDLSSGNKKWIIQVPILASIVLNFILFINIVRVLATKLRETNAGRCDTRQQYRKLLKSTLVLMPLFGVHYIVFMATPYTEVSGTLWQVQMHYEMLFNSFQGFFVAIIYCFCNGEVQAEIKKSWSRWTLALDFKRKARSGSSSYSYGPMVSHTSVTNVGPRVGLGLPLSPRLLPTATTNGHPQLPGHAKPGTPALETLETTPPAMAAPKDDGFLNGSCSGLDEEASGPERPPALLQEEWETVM
#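 HEK-293-derived GP2 cells expressing PTHR1 and a GloSensor cAMP reporter, 3,000/well, plated overnight, given luciferin plus IBMX (each 0.5 mM as added) for 1 h at 37 °C, then compound for 1 h at 37 °C. Luminescence was read after 15 min at room temperature.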
# GLP1R inv ag – acts as inverse agonist at human GLP-1 receptor. Potency, µM (top dose mostly 38.3 µM), for the others: at the highest dose activity change, negative = inhibition, most hits filed as inhibitors. HEK293 GLP-1R CRE-luciferase, luminescence, 24 h; GLP-1R form is constitutively active. P43220. 410,000 tested, 1.6% active; note: potency is the fitted concentration of half-maximal effect; % is set by controls: 0 for no effect and ±100 for the full control effect; nearly all actives have a fitted effect of over 55% in size
#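 Luminescence readout: a drop in cAMP-driven luciferase signal flags inverse agonism at a constitutively active GLP-1R stably expressed in HEK293. Compound exposure lasted 24 hr at 37 deg C, 5% CO2.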
# IDH1 R132H inh – human IDH1 R132H inhibition; IDH1-R132H enzyme, NADPH consumption, diaphorase/resazurin fluorescence; Potency, µM (titrated, usually from 76.6 µM), inactives show at the highest dose activity change, negative = inhibition, usual class: inhibitors; 390,000 tested, 0.093% active; note: potency is the fitted concentration of half-maximal effect; % is set by controls: 0 for no effect and ±100 for the full control effect; nearly all actives have a fitted effect of over 65% in size
#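 IDH1-R132H (0.5 ug/mL) preincubated 30 min with compound, then NADPH (0.016 mM) and alpha-KG (2 mM) added; 80 min at RT, pH 7.5. Remaining NADPH coupled via diaphorase/resazurin to fluorescence (540/590 nm); concentration-response curves normalized to no-enzyme control.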
# HEK293 tox – cytotoxicity counter-screen for GLP-1 receptor inverse agonists; HEK293 cAMP-luciferase reporter cells, luminescence, 24 h; Potency, µM (highest dose often 38.3 µM), for the others: at the top dose activity change, negative = inhibition, actives largely listed as inhibitors; 410,000 tested, 0.13% active; AID 624418;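 note: loss of luciferase light is scored as toxicity; potency is the fitted concentration of half-maximal effect; % is set by controls: 0 for no effect and ±100 for the full control effect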
#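 Compound-treated cells are incubated 24 hr at 37 deg C under 5% CO2 after a 12 hour attachment period, then luciferase detection reagent is added and luminescence is measured following 12 min at room temperature; lowered signal indicates toxicity.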
# GLP-1R agonist – GLP-1 receptor (human) agonism | 380,000 tested, 0.007% active | P43220 | Potency, µM (series often up to 45.6 µM), without a hit: at the highest dose activation, hits mostly activators | HEK293 GLP-1R CRE-luciferase, luminescence, 4-6 h; cells express a hypersensitive GLP-1R form; note: potency is the fitted concentration of half-maximal effect; % of control where 0% means no effect
# LDHA block – blocks human lactate dehydrogenase A | P00338 | purified LDHA, NADH/diaphorase-resazurin fluorescence; active compounds read low | activity change, % (values are at about 110 or 230 µM) | 480,000 tested, 0.15% active | AID 1347041; in the data active = activity change below about -30%; inconclusive = mostly about -25% to -30%;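 note: plate controls were DMSO wells for no effect and wells without enzyme for full effect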
#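 Human LDH5 at 2 nM final in Tris HCl pH 7.4 with 0.06 mM NADH and 0.2 mM pyruvate, reacted 5 minutes at room temperature. Remaining NADH coupled via diaphorase/resazurin; resorufin fluorescence read at 0 and 20 minutes, normalized to enzyme-free and DMSO wells.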
# Active calls of the source: *; i = inactive; u = inconclusive; x = not tested or not shown; [ ] = remark or other dose. Hits are enriched below; roughly 1.7% of the tested compounds scored in any of these assays. Unless noted, calls come from the whole dose curve; as a rule, active = well fitted curve in the direction sought with a large enough effect; inconclusive = small, poorly fitted or top-dose-only effect, or another doubt; inactive = no such curve, though single readings can be large; an effect the other way counts as inactive or inconclusive.
SMILES,PTHR1 ag,GLP1R inv ag,IDH1 R132H inh,HEK293 tox,GLP-1R agonist,LDHA block
CCCCc1noc(CN2CCC(NC(=O)c3cnn(C)c3)CC2)n1,x,x,x,x,x,-1
CO/N=C(/CNC(=O)c1ccc(F)cc1)c1ccc(Cl)cc1,i,8.9µM*,3%,3%,2%,-2
Cc1ccccc1C(=O)NCCc1cccnc1,x,x,x,x,x,-1
COc1ccc(C)cc1S(=O)(=O)Nc1ccc(F)c(Cl)c1,i,10µM*,2%,-8%,-3%,-2
CC(=O)c1ccc(NC(=O)NC(=O)c2ccc(Cl)cc2)cc1,x,x,x,x,x,2
Cc1cccc(Sc2c(C=O)c3ccccc3n2C)c1,-13%[57.5 µM],2.8µM*,1%,-27%,0%,-2
CC(=NNC(=S)N1CC2CCC(CC2)C1)c1cnccn1,-11%,u,5%,-58%,-4%,2
CC[n+]1c(/C=C2\Sc3ccccc3N2C)ccc2cccc(C)c21,-39%,13µM*,3%,u,-3%,-10
CSc1ccc(C2c3[nH]c4ccccc4c3CCN2C(=O)CCC2CCCC2)cc1 (stereo unspecified),i,2.2µM*,-7%,18%,x,-6
CSc1cccc(NC(=S)N(CCCN2CCCC2)Cc2cccn2Cc2ccc(Cl)cc2)c1,-15%,3.5µM*,0%,11µM*,-5%,6
COc1ccccc1NC(=O)Nc1nc(CC(=O)NCC(C)C)cs1,x,x,x,x,x,12
CC(=O)c1ccc(OCCCN2CCCCC2)cc1,-1%[57.5 µM],4%,-5%,-1%,-3%,-32*
Ic1ccc(-c2nc(-c3ccccn3)no2)cc1,x,x,x,x,x,7
COc1ccc([C@@H]2CC(=O)c3c(O)cc(O)cc3O2)cc1O,-62%,8%,10%,-5%,-2%,-7
CC1CCN(CC(=O)Nc2ccc(N3CCCCCC3)cc2)CC1,i,2.8µM*,11%,-27%,23%,0
CN(C)CCCNC(=O)c1cc2sc3ccccc3c2s1,-5%,4µM*,1%,u,6%,-5
CCOC(=O)c1ccc(NC(=S)N(CCCN(CC)CC)Cc2ccco2)cc1,i,u,19%,3%,11%,-6
O=C1c2ccsc2SCCN1Cc1ccc(Cl)cc1Cl,-56%[57.5 µM],u,5%,-6%,-3%,-1
COc1cc(OC)c(NC(=O)C2=C(C)C(=O)OC23CCCCCC3)cc1Cl,-1%,-27%,-4%,-5%,x,2
CC(Oc1cccc(Cl)c1)C(=O)Nc1ccccc1N1CCCCC1 (stereo unspecified),-63%,u,-4%,0%,6%,-3
CCN(CC)C(=O)c1sc2c(c1C)c(=O)n(Cc1ccccc1)c(=O)n2Cc1ccccc1C,-47%,11µM*,-17%,-12%,x,-2
CC1=Nc2ccccc2/C1=C/c1sc(=N)n(-c2nccs2)c1O,i,2.5µM*,-5%,u,3%,-8
Cc1sc2ncnc(N(C)CCc3ccccn3)c2c1C,-7%,-4%,-1%,1%,10%,-32*
CCN(c1ccc(NS(=O)(=O)c2cc(Cl)ccc2Cl)cc1)C(C)C,-32%,11µM*,-6%,10%,-1%,5
CCOC(=O)c1cc(NC(=O)c2cc(Br)cc(C)c2OC)ccc1N1CCOCC1,x,x,x,x,x,0
Cc1ccc2cc(CCCl)c(Cl)nc2c1,x,x,x,x,x,15
COc1ccc(NC(=O)c2cn(-c3ccccc3)nc2-c2ccc(C)cc2)cc1,i,7.9µM*,-3%,1%,x,-1
